Data reported in PubChem BioAssay AID651640 (Broad Institute, 2012).
The whole screen tested about 350,000 compounds, of which about 6,000 (1.7%) were called active. Inconclusive results (about 5%) are left out. The sample as a whole holds a higher share of actives than the screen did. Unmarked numbers belong to inactive results. No stated cut-off is given here; in the data, active means CPE inhibition above about 20% (passing the limit was not always enough); inconclusive means no clear call, values can overlap the other calls; tested in BHK-21 cells.

Experiment: protection of cells from dengue 2 killing – plate reader, single concentration, primary screen (AID 651640);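 further: 0% = median of neutral control wells and 100% = median of positive control wells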
Details: DENV2-infected cells, cytopathic effect rescue, at 9.99 µM, hits give high values

SMILES	CPE inhibition
Cc1ccc(S(=O)(=O)N[C@H]2CC[C@@H](CC(=O)NCc3ccc(Cl)c(Cl)c3)O[C@H]2CO)cc1	-6.75%
O=C(c1ccncc1)N1CC[C@@H]2[C@H]1c1cc(Br)ccc1N[C@@H]2CO	-10.3%
CCOC(=O)c1c(NC(=O)CSc2cn(CC)c3ccccc23)sc2c1CCC2	5.51%
CCN(CC(=O)Nc1ccc(C)c(S(=O)(=O)N(C)C)c1)Cc1ccccc1	7.9%
Cc1cc(C(=O)NNC(=O)c2ccccc2O)c(C)o1	-2.62%
O=C(NC[C@H]1[C@@H](c2ccccc2)[C@H](CO)N1CC1CC1)c1cccnc1	-7.73%
O=C(C[C@H]1CC[C@H]2[C@@H](COC[C@H](O)CN2Cc2nccs2)O1)NCc1ccc(Oc2ccccc2)cc1	3.47%
C[C@@H]1CCCCO[C@H](CN(C)C(=O)Nc2ccc(C(F)(F)F)cc2)[C@H](C)CN([C@H](C)CO)C(=O)c2cc(NC(=O)Nc3ccc(C(F)(F)F)cc3)ccc2O1	2.81%
Cc1ccc(S(=O)(=O)Nc2ccc3c(c2)C(=O)N(C)[C@H]2CC[C@H](CC(=O)O)O[C@H]2CO3)cc1	4.91%
Cc1ccc(C(=O)Oc2ccc(C(=S)N3CCOCC3)cc2)cc1	12.3%
COc1ccc2c3c(n(C)c2c1)[C@H](CO)N(CC1CCCCC1)CC31CCN(Cc2nccs2)CC1	22.7% (active)
CCS(=O)(=O)N1[C@H](CO)[C@@H](c2ccccc2)C12CN(C(=O)C1CCC1)C2	-6.37%
Cc1ccc2nc(-c3ccc(CN4CCC(n5cc(-c6ccccc6)[nH]c5=O)CC4)cc3)c(-c3ccccc3)nc2c1	-12.7%
CCO[C@H]1OC(C(=O)Nc2ccccc2)=C[C@@H](C2CC2)[C@@H]1CCCO	-12.3%
COc1ccccc1S(=O)(=O)N[C@@H]1C=C[C@H](CC(=O)NCc2cccc(F)c2)O[C@H]1CO	41.8% (active)
C[C@H](CO)N1C[C@H](C)[C@@H](CN(C)C(=O)c2ccncc2)Oc2ncc(-c3ccncc3)cc2C1=O	0.501%
O=C(NS(=O)(=O)c1cccs1)[C@H]1O[C@@H](n2ccc(=O)[nH]c2=O)[C@H](O)[C@@H]1O	77.5% (active)
CO[C@H](CN(C)S(=O)(=O)c1ccc(C)cc1)[C@@H](C)CN(Cc1ccccc1Cl)[C@@H](C)CO	-6.58%

SMILES	CPE inhibition
COc1ccc2c3c([nH]c2c1)[C@@H](CO)N(Cc1nccs1)CC31CCN(C(=O)C2CCCC2)CC1	-11.8%
O=C(NCC[C@H]1CC[C@@H](NC(=O)C2CC2)[C@H](CO)O1)c1ccc(F)cc1	-2.58%
CC(C)(C)[S@](=O)N1Cc2cc(C(=O)N3CCCCC3)nc(-c3cccc(-c4ccccc4F)c3)c2[C@@H]1CCO	1.74%
OC[C@H]1[C@H](c2ccc(-c3cccc(F)c3)cc2)[C@@H]2CN(Cc3cncnc3)CCCCN12	58.8% (active)
CCNC(=O)C[C@@H]1CC[C@H]2[C@@H](COc3ccc(NC(=O)Cc4cccs4)cc3C(=O)N2C)O1	-0.188%
Cc1cccn2c(CNCC(C)Oc3cccnc3)c(C(=O)N3CCOCC3)nc12 (stereo not given)	5.69%
COc1cccc(NC(=O)N[C@@H]2CC[C@H](CC(=O)Nc3ccccc3)O[C@@H]2CO)c1	3.12%
O=C(COc1ccccc1)Nc1ccc(N2CCN(C(=O)c3cccs3)CC2)cc1	21.9% (active)
CCC(CO)Oc1cc(NCc2ccccc2)c2ncn(C3CCCC3)c2c1 (stereo not given)	64.4% (active)
C[C@@H]1CCCCO[C@H](CN(C)Cc2ccc(Cl)c(Cl)c2)[C@H](C)CN([C@@H](C)CO)C(=O)c2cc(NC(=O)CCC(F)(F)F)ccc2O1	2.84%
C[C@H](CO)N1C[C@H](C)[C@@H](CN(C)S(=O)(=O)c2ccccc2)Oc2ccc(NC(=O)Nc3ccc(F)cc3)cc2CC1=O	13.5%
O=C(C[C@@H]1C[C@@H]2c3cc(NC(=O)NC4CCCC4)ccc3O[C@@H]2[C@@H](CO)O1)NCc1ccccc1	-0.285%
Cc1noc(C)c1NC(=O)Nc1ccc2c(c1)C(=O)N([C@H](C)CO)C[C@@H](C)[C@@H](CN(C)Cc1ccccc1)O2	33.6% (active)
C[C@@H]1CN([C@@H](C)CO)C(=O)c2cc(/C=C/c3ccccc3)cnc2O[C@H]1CN(C)C(=O)Nc1ccc(C(F)(F)F)cc1	22.8% (active)
COCCNC(=O)[C@H]1[C@H](CO)[C@H]2Cn3c(ccc(-c4ccccc4F)c3=O)[C@H]2N1C(=O)C1CCC1	-1.96%
O=C(C[C@@H]1CC[C@@H]2[C@H](COC[C@H](O)CN2Cc2ccc(F)cc2)O1)NCc1ccncn1	19.2%
COc1ccc(OC)c(C(C)NC(=S)Nc2ccc(S(=O)(=O)Nc3ncccn3)cc2)c1 (stereo not given)	49.8% (active)
